The subject of test [1] is Vero E6 infected with SARS-CoV-2. Kind of test: morphology score (similarity to uninfected cells); higher = more like uninfected cells. The settings on record: 24 h.
For test [2] the test system is unchanged. Kind of test: SARS-CoV-2 infection rate relative to infected DMSO; higher = more infection, active = 60 or less. The settings on record: 24 h.

Where a name gives a salt, the structure may show the parent alone.

As for `O=C1c2c(O)cccc2C([C@@H]2O[C@H](CO)[C@@H](O)[C@H](O)[C@H]2O)c2cc(CO)cc(O)c21` (stereo partly specified) [aloin] (10 µM), the morphology score in test [1] was -0.243. Further, the SARS-CoV-2 infection rate in test [2] was 116% (inactive).

In test [1], `C=CCCCCCCCCC(=O)[O][Zn][O]C(=O)CCCCCCCCC=C` [zinc-undecylenate] (10 µM) had a morphology score of 0.0826. Further, the SARS-CoV-2 infection rate in test [2] is 110% (inactive).

For the molecule `N=c1ccn2c(n1)O[C@H]1[C@H](O)[C@@H](CO)O[C@H]12` [Cyclocytidine HCl] (0.833333 µM), in test [1], the morphology score was -0.127. Besides, in test [2], the SARS-CoV-2 infection rate is 114% (inactive).

The values are drawn from the supplement of paper PMC13380429.
